Bioassay records as filed in PubChem BioAssay.
In the library only some 2.1% were active in any assay of this set; here they are far more common.
Measles CPE = protection of cells from measles virus; Measles virus-infected cells, CPE protection, absorbance; protection (pct of control), % at 4 µM; 140,000 compounds, 1.5% hits; AID 841; in the data active = protection mostly above about 24%, no sharp cut-off; inactive = mostly below about 26%
IL1B NFkB inh = blocks IL-1B driven NFkB nuclear translocation in HUVEC cells; HUVEC IL-1B NFkB p65 nuclear translocation imaging; inhibition, % at 2 µM; 94,000 compounds, 0.43% hits;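 active = inhibition above about 30% together with a positive call from visual inspection of the well image, limit read from the data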;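 also: nuclear over cytoplasmic p65 intensity ratio measured by imaging; 0% = IL-1B stimulated DMSO wells and 100% = unstimulated DMSO wells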
NFkB transloc pot = enhances IL-1B driven NFkB nuclear translocation | HUVEC IL-1B NFkB p65 nuclear translocation imaging | activation, % at 2 µM | 94,000 compounds, 0.3% hits;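 active = activation above 40%, about the mean plus 3 SD, also judged a hit on visual image review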;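 also: percent activation is computed from the nuclear over cytoplasmic p65 intensity ratio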
IL1B cytotox = toxic to HUVEC cells under IL-1B stimulation. HUVEC cell count loss, Hoechst imaging, IL-1B stimulated. cell count reduction, % at 2 µM. 94,000 compounds, 0.41% hits;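 active = cell count reduction more than 3 SD above the screen-wide mean, cut at about 70% in these data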;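 also: normalized per plate to untreated control cells as the no-loss baseline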
* hit, by the source's call; x = no result shown.

SMILES | Measles CPE | IL1B NFkB inh | NFkB transloc pot | IL1B cytotox
CC(C)=NOc1cc(NC(=O)CCl)cc([N+](=O)[O-])c1 | 4 | x | x | x
CCNc1nc(NCC)nc(N(C)N)n1 | 2 | 1 | -1 | -18
CN1CCN(Cc2cc(=O)oc3cc4c(cc23)CCC4)CC1 | 7 | -41 | 41* | -12
CC1=NC(=O)C(N=Nc2cccc3ccccc23)N1c1ccccc1 (stereo not given) | x | -9 | 9 | 9
CCN(c1nc(C)cc(OC)n1)S(=O)(=O)c1ccccc1 | 4 | -8 | 8 | -14
O=C(Cn1cccc1)N1CCc2ccccc21 | 100* | 15 | -15 | -11
COc1ccc(C(=O)NCCSc2ccccc2)cc1 | 6 | x | x | x
COc1cc(/C=C/C(=O)NC(C)(C)C)ccc1OCc1ccccc1 | 27* | x | x | x
Cc1ccc(S(=O)(=O)CCC(=O)O)cc1C | 9 | -7 | 7 | 22
CCn1c(CSCc2ccc(F)cc2)nnc1SCC(=O)N1CCN(c2ccccc2)CC1 | 5 | -10 | 10 | 15
CCOC(=O)CSc1nnc(CNC(=O)c2cccs2)n1CCc1ccccc1 | 15 | 5 | -5 | 0
Cc1cc(NC(=O)Cn2c(=O)c3c(ncn3CC(C)C)n(Cc3ccccc3)c2=O)no1 | 1 | x | x | x
CC(=O)Nc1ccc(SCC(=O)c2cc(C)n(C)c2C)cc1 | 46* | 10 | -10 | -7
COCCN1Cc2cccc(C(=O)N3CCN(c4ccccc4)CC3)c2C1=O | 3 | 0 | 0 | 44
Cn1c(NCc2ccccc2O)nc2ccccc21 | 28* | x | x | x
CCOC(=O)N1CCC(NC(=O)c2cc(C(=O)Nc3ccc(OCC)cc3)ccc2CO)CC1 | 3 | -8 | 8 | -6
CC(=O)N1C(=O)c2cccc3cccc(c23)C(=O)N1C(C)=O | 54* | 1 | -1 | -39
O=C(Cc1ccc(F)cc1)Nc1ccc(F)c([N+](=O)[O-])c1 | 72* | -5 | 5 | -22
CCn1nc(CC(=O)Nc2nnc(CC(=O)N3CCOCC3)s2)c2ccccc2c1=O | 28* | 3 | -3 | 1
O=[N+]([O-])c1cccc(-n2nnnc2CN2CCCCCC2)c1 | 33* | 3 | -3 | 14
O=C(COc1ccc(/C=N/NS(=O)(=O)c2ccccc2)cc1)Nc1ccc(F)cc1 | 48 | -10 | -95 | 84*
C=CCSc1ncccc1C(=O)NCc1ccccc1 | 80* | 6 | -6 | 7
COc1ccc(/C(C)=N/NC(=O)c2ccc(CSc3cccc4cccnc34)cc2)cc1OC | 70* | 13 | -13 | 0
CN1C(=S)N(c2ccccc2)C(=O)/C1=C/c1ccco1 | 32 | x | x | x
NCC[C@H](O)C(=O)N[C@@H]1C[C@H](N)[C@@H](O[C@H]2O[C@H](CN)[C@@H](O)[C@H](O)[C@H]2O)[C@H](O)[C@H]1O[C@H]1O[C@H](CO)[C@@H](O)[C@H](N)[C@H]1O | 2 | x | x | x
SMILES | Measles CPE | IL1B NFkB inh | NFkB transloc pot | IL1B cytotox
COc1ccc(NC(=O)C(c2ccccc2)N(C)C(=O)c2ccc(=O)[nH]c2)cc1 (stereo not given) | 31* | x | x | x
O=P(c1ccccc1)(c1ccccc1)C(c1ccco1)N1CCOCC1 (stereo not given) | 15 | -10 | 10 | -1
CCOc1ccccc1CNC(=O)c1cc2oc3ccccc3c2n1CC | 35* | 4 | -13 | 29
COc1cc(/C=N/NC(=O)CSCc2ccc([N+](=O)[O-])cc2)cc(OC)c1OC | 11 | -10 | 10 | 89*
Nc1nc2ccc(S(=O)(=O)c3ccc4nc(N)sc4c3)cc2s1 | 8 | -4 | 4 | -21
COc1ccc(Cl)cc1NC(=O)C(C)OC(=O)c1ccc(NS(=O)(=O)c2ccc3[nH]c(=O)[nH]c3c2)cc1 (stereo not given) | 48* | x | x | x
O=C(CCC(=O)c1cccs1)NCc1ccc(Cl)cc1 | 11 | -12 | 12 | 9
COc1ccc(S(=O)(=O)CCC(=O)N(C)c2ccc(OC)cc2OC)cc1 | 14 | x | x | x
Cc1cc(NC(=O)CCC(=O)N(Cc2ccco2)C2(C(=O)NC3CCCCC3)CCN(C)CC2)no1 | 5 | 99* | -99 | 87*
CCOC(=O)N1CCN(S(=O)(=O)c2ccc(OCC(=O)OC)c(C)c2)CC1 | 3 | -20 | 20 | -1
O=C(CCCCn1c(=O)[nH]c2ccccc2c1=O)N1CCN(c2cccc(C(F)(F)F)c2)CC1 | 10 | 16 | -16 | -3
COc1ccc([N+](=O)[O-])cc1NC(=O)Nc1ccccc1 | 8 | x | x | x
CCc1nc2scc(-c3cccs3)c2c(=O)o1 | 18 | 45* | -45 | 8
Clc1ccc(-n2nnnc2CN2CCOCC2)cc1 | 14 | -1 | 1 | -12
O=S(=O)(Nc1nc2ccccc2nc1NCc1ccco1)c1ccccc1 | 3 | -4 | 4 | -21
